ST2 IL33 inh: inhibitors of human ST2 (IL1RL1) binding to IL-33. Q01638. AlphaLISA ST2-Fc/biotin-IL-33 interaction, 1 h. inhibition, % for hits at 17 µM. 78,000 tested, 2.3% active. AID 1259354; in the data active = inhibition above about 30%
Target sequence (Q01638 whole entry, looked up): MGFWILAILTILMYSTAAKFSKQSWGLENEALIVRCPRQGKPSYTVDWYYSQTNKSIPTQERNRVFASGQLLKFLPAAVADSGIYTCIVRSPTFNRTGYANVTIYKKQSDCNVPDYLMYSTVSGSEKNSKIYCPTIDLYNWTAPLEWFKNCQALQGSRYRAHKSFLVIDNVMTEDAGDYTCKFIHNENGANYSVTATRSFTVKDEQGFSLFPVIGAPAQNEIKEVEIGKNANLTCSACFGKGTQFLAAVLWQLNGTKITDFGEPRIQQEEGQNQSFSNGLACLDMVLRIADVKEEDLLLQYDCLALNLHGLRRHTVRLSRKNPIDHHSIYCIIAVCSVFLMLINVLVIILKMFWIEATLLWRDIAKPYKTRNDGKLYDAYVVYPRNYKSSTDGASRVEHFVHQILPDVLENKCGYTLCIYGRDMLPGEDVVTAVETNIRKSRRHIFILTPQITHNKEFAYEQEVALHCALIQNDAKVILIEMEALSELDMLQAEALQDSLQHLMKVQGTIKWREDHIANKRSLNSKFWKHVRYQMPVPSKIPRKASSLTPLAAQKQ
Starred values were filed as active, the others as inactive; i = inactive; ! = not confirmed by another sample. This excerpt belongs to a sample that is enriched for hits.

SMILES	ST2 IL33 inh
O=C1C(Nc2ccccc2)=CC(=NS(=O)(=O)c2cccs2)c2ccccc21	86%*
C(=C\c1cc(/C=C/c2ccccc2)ncn1)/c1ccccc1	i
Cc1cccc(/C=C2\CS/C(=C\c3cccc(C)c3)C2=O)c1	55%*
COc1cc(-c2[nH]nc3c2C(c2ccccc2Cl)C(C#N)=C(N)O3)cc(OC)c1OC (stereo not drawn)	i
COc1ccc(C2C(C#N)=C(N)Oc3n[nH]c(C)c32)cc1OCc1ccccc1 (stereo not drawn)	i
CCOC(=O)C1CCN(S(=O)(=O)c2ccc3c(c2)CCN3C(=O)C2CC2)CC1	i
Cc1cc(-c2c(-c3ccccc3)ncn2CCOc2nonc2C)n[nH]1	i
CC(C)CN(CC(C)C)S(=O)(=O)c1cccs1	i
CC(=O)Nc1ccc(S(=O)(=O)Nc2ccc(C(C)C)cc2)cc1	i
Cc1nnc(SCCC(=O)N2CCN3CCNC(=O)C3C2)s1 (stereo not drawn)	i
CCOC(=O)c1sc2nc(CC(=O)OC)nc(N3CCCC3)c2c1C	i
Cc1cc(C)n(CC(O)Cn2c(C)c(C)c3ccccc32)n1 (stereo not drawn)	i
COc1ccc(CCNC(=O)c2ccc(Cn3c(=O)[nH]c4ccsc4c3=O)cc2)cc1OC	i
O=C(O)CCC(=O)N[C@H]1CCN2C(=O)c3cc(-c4ccccc4F)ccc3NC(=O)[C@H]12	i
COc1cc(O)c2c(c1)CCc1cc(O)ccc1-2	i
CCOC(=O)C1CCCN(c2ncnc3c2cnn3-c2ccccc2)C1 (stereo not drawn)	i
O=C(Nc1ccc(O)cc1)C1CC=CCC1 (stereo not drawn)	34%*
N#CSCCCCOc1ccccc1Cl	i
COc1ccccc1N1CCN(Cc2cc(OC)c(O)c(OC)c2)CC1	i
Cc1ccccc1C(=O)Nc1ccc([N+](=O)[O-])cc1	i
Cc1cc(CN(C)C(=O)C2CCN(c3nc(C)c4cc(C(C)C)ccc4n3)CC2)on1	i
COc1ccc(OC)c(S(=O)(=O)Nc2cc(Cl)ccc2OC)c1	i
CCN(CCCNC(=O)c1cc2cc3ccc(OC)cc3nc2s1)c1ccccc1	31%*
CN(CCC1CCCCO1)Cc1cnc(S(C)(=O)=O)n1CC1CCCCC1 (stereo not drawn)	i
O=C(Nc1ccc(F)cc1)c1cc2c(=O)oc3ccccc3c2s1	i
SMILES	ST2 IL33 inh
C[C@@H]1O[C@@H](O[C@@H]2[C@@H](O)[C@H](C)O[C@@H](OCC3OC(Oc4c(-c5ccc(O)c(O)c5)oc5cc(O)cc(O)c5c4=O)C(O)C(O)C3O)[C@@H]2O)[C@H](O)[C@H](O)[C@H]1O (stereo partly drawn)	i
O=C(O)Cc1ccccc1[N+](=O)[O-]	i
COc1ccc(OC)c(-c2c(C#N)c(N)nc(OC)c2C#N)c1	i
Cc1ccc(C(=O)Nc2cc3cccc([N+](=O)[O-])c3oc2=O)cc1C	i
CC(C)c1ccc(C(=O)Nc2ccccc2C(N)=O)cc1	i
COc1ccc(-c2cc(C(=O)O)c3c(ccc4ccccc43)n2)c(F)c1	i
COc1ccc(Br)cc1C1SCCN1C(=O)c1ccc([N+](=O)[O-])cc1 (stereo not drawn)	i
O=S(=O)(O)c1ccc(Nc2ccccc2)cc1	i
Cc1cccc(N=C2NC(=O)c3cccc([N+](=O)[O-])c32)c1	i
Cc1ccc2nc(-c3ccccn3)c(Nc3ccc4c(c3)OCO4)n2c1	32%*
CC(=O)N1CCN(c2ccc3ccccc3n2)CC1	i
O=C(O)c1c(NC(=O)c2cccc3ccccc23)sc2c1CCCC2	i
CCc1ccc(C2CC(c3cccc(Br)c3)n3nc(N)nc3N2)cc1 (stereo not drawn)	i
O=[N+]([O-])c1cc(C(F)(F)F)ccc1N1CCN(CCOc2nonc2-c2ccccc2)CC1	45%*
N#CC1=C(N)n2c(nc3ccccc32)NC1c1ccc(Cl)cc1 (stereo not drawn)	i
CN1C=CC=C/C1=C\C=C1\C=Nc2ccccc21	i
O=S(=O)(c1ccc(-c2ccc(S(=O)(=O)N3CCOCC3)cc2)cc1)N1CCOCC1	i
CCOC(=O)c1c(C)n(-c2ccccc2)c2ccc(OC(=O)c3ccco3)cc12	i
CN(C)C(=O)c1ccc2c(c1)N(CC(=O)Nc1cccc(Cl)c1)C(=O)C1CCCCN21 (stereo not drawn)	i
O=[N+]([O-])c1ccc(NS(=O)(=O)c2ccc(Br)cc2)cc1	i
CC1=Nc2c([nH]c3ccccc23)-c2cc(C)ccc2N1	32%*
CCCCc1ncc(CN2CCC3(CC2)C(=O)NCCN3C)[nH]1	i
CCn1cc(CN2CCC(O)(c3cccc(C(F)(F)F)c3)CC2)cn1	i
Cc1ccc(CN2CCC(CN(C)Cc3c(C)nc4sccn34)CC2)o1	i
O=[N+]([O-])c1cc(Cl)ccc1NCCNCCO	i
SMILES	ST2 IL33 inh
CCCCNC(=O)CN1C(=O)/C(=C/c2ccccc2F)Sc2ccccc21	i
COc1ccccc1OCC(=O)N1CCN(c2ccccn2)CC1	i
Cc1cc(N2CCCCC2)nc(N2CCN(S(=O)(=O)c3ccc(Cl)cc3)CC2)n1	i
COc1ccc(OC)c(/C=C2\C(=O)Nc3ccc(Br)cc32)c1	35%*
Cc1ccc(S(=O)(=O)Nc2cc(S(N)(=O)=O)ccc2C)cc1	i
CCCCN(C)S(=O)(=O)c1ccc2c(c1)c(=O)n(C)c(=O)n2C	i
O=C(c1ccc(S(=O)(=O)N2CCCC2)cc1)N1CCN=C1SCc1ccc(Cl)cc1	i
O=C(NC(=O)c1ccccc1)Oc1ccc([N+](=O)[O-])cc1	i
O=C(Nc1nc2ccccc2s1)c1cccc2ccccc12	i
O=C(NCCCN1CCCCCC1)c1cc2cc3ccc(Cl)cc3nc2o1	44%*!
COc1ccc(N=c2oc3ccccc3cc2C(=O)Nc2ccc(C)cc2)cc1	i
COc1ccccc1C(=O)N/C(=C\c1ccc2c(c1)OCO2)C(=O)NCCCC(=O)O	i
COc1cc(N2CCC(Cn3cc(CO)nn3)CC2)ncn1	65%*
Cc1cc(C)n(-c2cccc3cccnc23)n1	i
Cc1ccc2nc(-c3ccc(C)o3)c(Nc3ccccc3)n2c1	i
CCOc1ccc(/C=C2\N=C(SC)SC2=O)cc1	44%*
CN(CCNC(=O)C1CCCN1c1nnc(N2CCCC2=O)s1)C1CCCCC1 (stereo not drawn)	i
COc1cccc2ccc(C3C(=O)c4ccccc4C3=O)nc12	i
Cc1ccc(CCN2CC(C(=O)NCCN3CCCC3)CC2=O)cc1 (stereo not drawn)	i
COc1ccc(Oc2ccc(N)cc2)cc1	39%*
C=CCN(CC#Cc1ccccc1)C(=O)c1cc2n(n1)CCCN(C)C2	i
O=C1CC(c2ccccc2)CC2=C1C(c1cc3c(cc1[N+](=O)[O-])OCO3)Nc1ccccc1N2 (stereo not drawn)	44%*
O=C(O)COc1ccc(NC(=O)C2CCCCC2)cc1	i
CCOC(=O)Cn1c(=O)n(-c2ccc(C)c(C)c2)c2nc(-c3cccc(OC)c3)nc(C(N)=O)c21	i
Cc1nn(S(=O)(=O)c2ccccc2)c(C)c1Sc1ccc([N+](=O)[O-])cc1	i
CC(C)CN(C/C=C/c1ccccc1)C(=O)CNC(=O)N(C)C	i
COc1ccc(N2CCN(c3ccc([N+](=O)[O-])c4cccnc34)CC2)c([N+](=O)[O-])c1	55%*
Cc1c(NS(=O)(=O)c2ccccc2[N+](=O)[O-])c(=O)n(-c2ccccc2)n1C	i
COc1ccccc1-c1cc(C(F)(F)F)nc(S(C)(=O)=O)n1	i
Cc1ccnc(NC(=O)C2CC(=O)N(c3ccc(F)cc3)C2)c1 (stereo not drawn)	i

Screening data (PubChem)
